PubChem BioAssay (Tox21)
Several values for one entry are separate records, joined by “and”; a condition that tells them apart may be missing. Equal values may be shown once. Results filed as inconclusive are left out. Some compounds were tested as several samples or in several runs, with calls that do not always agree. Activity calls are given as the source filed them. Unless noted, calls follow the shape of the dose curve; as a rule, active = well fitted curve in the direction sought with a large enough effect in the repeat runs; inconclusive = weak or mixed curves; inactive = no such curve, though single readings can be large; an effect the other way counts as inactive or inconclusive.

Key:
[1] = qHTS assay for small molecules that induce genotoxicity in human embryonic kidney cells expressing luciferase-tagged ATAD5 - cell viability (AID 651634; calls by dose curve; also: nearly all actives have a fitted effect of over 25% in size; also: potency is read from the fitted curve at half-maximal effect)
In short: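 Quantitative high-throughput format. HEK293T cells expressing ATAD5 fused to luciferase were plated at 2,000 cells/well and treated 15.5 hr with compound versus DMSO. Viability was determined by fluorescent live-cell protease substrate, 30 min at 37C.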

[2] = qHTS assay for small molecule disruptors of the mitochondrial membrane potential - cell viability (AID 720634; calls by dose curve; also: nearly all actives have a fitted effect of over 20% in size; also: potency is read from the fitted curve at half-maximal effect)
In short: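 Same-well counter-screen: following the MMP dye addition, CellTiter-Glo was added to 1 hr compound-treated HepG2 cells and luminescence read after 30 min at room temperature.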

[3] = qHTS assay for small molecule disruptors of the mitochondrial membrane potential (AID 720635); also: potency is read from the fitted curve at half-maximal effect
In short: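 HepG2 cells exposed to compound 1 hr at 37C, then Mito-MPS dye 30 min. Ratio read of aggregate (540/590 nm) versus monomer (490/535 nm) fluorescence.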

[4] = qHTS assay to test for compound auto fluorescence at 590 nm (red) in HepG2 cells (AID 720674)
In short: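 HepG2 cells, 2,000 per well in MEM with 10% FBS, attached overnight at 37 C, then got 23 nL compound or DMSO. After 1 hr at 37 C, 5% CO2, red fluorescence was read at 540/590 nm against Rose Bengal sodium as reference.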

[5] = qHTS assay to test for compound auto fluorescence at 535 nm (green) in HepG2 cells (AID 720675)
[6] = qHTS assay to test for compound auto fluorescence at 460 nm (blue) in HEK293 cells (AID 720678)
In short: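 Cells were seeded and left to adhere for 4-5 hr at 37C. Compounds were then pin-transferred. After an overnight incubation at 37C under 5% CO2, intrinsic fluorescence at 405/460 nm was measured and referenced to triamterene.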

[7] = qHTS assay to test for compound auto fluorescence at 590 nm (red) in HEK293 cells (AID 720679)
In short: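 Each well held 2,000 HEK293 cells in medium containing 10% dialyzed FBS. Following 4-5 hr attachment at 37C, 23 nL test compound or DMSO was added; plates sat overnight, and red fluorescence (540/590nm) was recorded.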

[8] = qHTS assay to test for compound auto fluorescence at 535 nm (green) in HEK293 cells (AID 720680)
[9] = qHTS assay to test for compound auto fluorescence at 460 nm (blue) in HEK293 cell free culture (AID 720681)
In short: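 Compounds were added to cell-free DMEM with 10% FBS and fluorescence read directly. The blue channel used 405 nm excitation and 460 nm emission, with triamterene as the reference fluorophore.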

[10] = qHTS assay to test for compound auto fluorescence at 535 nm (green) in HEK293 cell free culture (AID 720682)
In short: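 Using fluorescein as calibrant, autofluorescence was quantified at 485/535 nm in cell-free DMEM containing 10% FBS after pintool addition of compound or vehicle.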

[11] = qHTS assay to test for compound auto fluorescence at 590 nm (red) in HEK293 cell free culture (AID 720683)
In short: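 Cell-free wells of DMEM with 10% FBS received compound, and intrinsic fluorescence was read at excitation/emission 540/590 nm. Values expressed as equivalence to Rose Bengal sodium.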

[12] = qHTS assay to test for compound auto fluorescence at 590 nm (red) in HepG2 cell free culture (AID 720684)
In short: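 Rose Bengal sodium served as the reference for red signal. Test compounds were dispensed into serum-containing MEM (10% FBS) without cells, and plates were read at 540/590 nm.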

[13] = qHTS assay to test for compound auto fluorescence at 460 nm (blue) in HepG2 cell free culture (AID 720685)
In short: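 Cell-free plates of MEM plus 10% FBS received 23 nL compound or DMSO vehicle; blue-channel (405/460 nm) intensity scored against triamterene as reference fluorophore.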

[14] = qHTS assay to test for compound auto fluorescence at 535 nm (green) in HepG2 cell free culture (AID 720686)
[15] = qHTS assay to test for compound auto fluorescence at 460 nm (blue) in HepG2 cells (AID 720687)
In short: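 HepG2 cells in MEM with 10% FBS, attached overnight at 37 C, were exposed to compound or DMSO for 1 hr at 37 C, 5% CO2. Blue fluorescence was read at 405/460 nm, with triamterene as reference fluorophore.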

[16] = qHTS assay for small molecules that induce genotoxicity in human embryonic kidney cells expressing luciferase-tagged ATAD5 (AID 651632); also: nearly all actives have a fitted effect of over 15% in size; also: potency is read from the fitted curve at half-maximal effect
In short: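 Test compounds were delivered by pin tool onto HEK293T reporter cells (2,000/well) expressing ATAD5 fused to luciferase. After 16 hr at 37C, 5% CO2, Amplite was added for 30 min at room temperature and luminescence was measured.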

[17] = qHTS assay for small molecule agonists of the p53 signaling pathway - cell viability (AID 651633; calls by dose curve; also: nearly all actives have a fitted effect of over 30% in size; also: potency is read from the fitted curve at half-maximal effect)
In short: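 p53RE-bla cells were treated with compound for 16 hours at 37 C. Cytotoxicity was then measured as CellTiter-Glo luminescence after 30 min at room temperature.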

[18] = molecular target: Glucocorticoid receptor (Homo sapiens) (UniProt P04150); test: qHTS assay to identify small molecule agonists of the glucocorticoid receptor (GR) signaling pathway (AID 720691; active = well fitted activation curve with a large enough effect in the signal ratio in the repeat runs, not every such curve was filed as active; the % refers to the signal ratio; also: potency is read from the fitted curve at half-maximal effect)
In short: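 A HeLa cervical cancer line expressing GR and a glucocorticoid response element-driven beta-lactamase gene is treated with compounds for 18 h; LiveBLAzer B/G FRET substrate is then applied and fluorescence read.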

[19] = qHTS assay for small molecule agonists of the p53 signaling pathway (AID 651631; calls by dose curve; also: nearly all actives have a fitted effect of over 15% in size)
In short: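 Stably transfected HCT-116 cells (beta-lactamase behind p53 response elements) get compounds after a 5 h settling period; 16 h later at 37 °C, FRET substrate is loaded and fluorescence read after 2 h.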

[20] = molecular target: Glucocorticoid receptor (Homo sapiens) (UniProt P04150); test: qHTS assay to identify small molecule antagonists of the glucocorticoid receptor (GR) signaling pathway (AID 720692; active = well fitted inhibition curve with a large enough effect in the signal ratio in the repeat runs, not every such curve was filed as active; the % refers to the signal ratio; also: potency is read from the fitted curve at half-maximal effect)
In short: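 GRE-bla HeLa line, dex-stimulated (5 nM final). Compound exposure 18 h, 37 C. Beta-lactamase FRET read after 2 h RT substrate.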

Measured: Potency

Glucocorticoid receptor (Homo sapiens), sequence (P04150 whole entry, looked up): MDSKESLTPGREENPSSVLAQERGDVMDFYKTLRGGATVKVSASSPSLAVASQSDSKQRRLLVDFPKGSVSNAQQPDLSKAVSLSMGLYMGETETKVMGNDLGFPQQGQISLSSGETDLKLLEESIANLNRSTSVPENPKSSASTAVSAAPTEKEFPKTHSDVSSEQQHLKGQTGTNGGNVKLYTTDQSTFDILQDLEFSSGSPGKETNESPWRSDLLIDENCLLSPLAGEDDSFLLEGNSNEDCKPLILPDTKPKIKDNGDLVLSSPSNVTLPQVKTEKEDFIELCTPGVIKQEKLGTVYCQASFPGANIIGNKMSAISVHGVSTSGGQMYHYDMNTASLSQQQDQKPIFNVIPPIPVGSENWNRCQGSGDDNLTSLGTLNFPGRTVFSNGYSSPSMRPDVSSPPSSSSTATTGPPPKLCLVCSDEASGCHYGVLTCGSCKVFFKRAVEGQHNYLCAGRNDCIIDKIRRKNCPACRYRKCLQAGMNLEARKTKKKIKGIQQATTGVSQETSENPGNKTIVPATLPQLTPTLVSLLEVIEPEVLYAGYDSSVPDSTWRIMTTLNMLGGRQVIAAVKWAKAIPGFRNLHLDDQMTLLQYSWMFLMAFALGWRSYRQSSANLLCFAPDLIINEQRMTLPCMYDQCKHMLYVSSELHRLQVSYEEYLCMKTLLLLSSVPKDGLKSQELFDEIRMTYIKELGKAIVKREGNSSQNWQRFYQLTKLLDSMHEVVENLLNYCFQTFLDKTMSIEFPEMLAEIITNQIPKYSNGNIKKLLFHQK

Cc1c(COC(=O)[C@@H]2[C@H](/C=C(\Cl)C(F)(F)F)C2(C)C)cccc1-c1ccccc1
active: [3] 26.7 µM and 34.3 µM
not listed: [16] | [17] | [18] | [19] | [20]
inactive: all other assays above

CCOCN(C(=O)CCl)c1c(C)cccc1CC
not listed: [3] | [19] | [20]
inactive: all other assays above

c1ccc(-c2cccc(-c3ccccc3)c2)cc1
not listed: [1] | [2] | [3] | [16] | [18] | [20]
inactive: all other assays above

N#Cc1cc(Br)c(O)c(Br)c1
active: [2] 11.7 µM | [3] 13.7 µM and 4.17 µM
not listed: [6] | [16] | [19] | [20]
inactive: all other assays above

Oc1cc(Cl)ccc1Oc1ccc(Cl)cc1Cl
active: [17] 3.95 µM | [2] 11.1 µM | [3] 4.22 µM and 352 nM
not listed: [1] | [16] | [20]
inactive: all other assays above

Oc1ccc(-c2ccccc2)cc1
active: [2] 53.8 µM and 48.6 µM | [3] 24 µM and 13.7 µM
not listed: [6] | [16] | [19] | [20]
inactive: all other assays above

CCCCC(CC)COC(=O)Cl (stereo not given)
not listed: [2] | [3] | [6] | [11] | [16] | [19]
inactive: all other assays above

CCCCN(CC)c1c([N+](=O)[O-])cc(C(F)(F)F)cc1[N+](=O)[O-]
active: [3] 6.86 µM
not listed: [16] | [19]
inactive: all other assays above

O=C(CCl)c1ccccc1
active: [16] 68.6 µM
inactive and 54.9 µM (active): [20]
not listed: [11] | [19]
inactive: all other assays above

Brc1ccc(Oc2cc(Br)c(Br)cc2Br)c(Br)c1
active: [3] 4.86 µM and 8.7 µM
not listed: [18] | [19] | [20]
inactive: all other assays above

CC(C)Oc1cc(-n2nc(C(C)(C)C)oc2=O)c(Cl)cc1Cl
active: [2] 12 µM and 54.5 µM | [3] 24 µM and 43.3 µM
not listed: [6] | [16] | [19] | [20]
inactive: all other assays above

c1cc(OCC2CO2)ccc1Cc1ccc(OCC2CO2)cc1 (stereo not given)
active: [17] 54.7 µM
not listed: [3] | [19] | [20]
inactive: all other assays above

CC1(C)C(C=C(Cl)Cl)C1C(=O)OC(C#N)c1cccc(Oc2ccccc2)c1 (stereo not given)
not listed: [2] | [3] | [6] | [16] | [20]
inactive: all other assays above

CCc1cccc(CC)c1N(COC)C(=O)CCl
not listed: [3] | [6] | [19] | [20]
inactive: all other assays above

CCCCCCCCC(=O)NCc1ccc(O)c(OC)c1
active: [18] 30.1 µM
not listed: [3] | [19] | [20]
inactive: all other assays above

C=C(C)[C@H]1Cc2c(ccc3c2O[C@@H]2COc4cc(OC)c(OC)cc4[C@@H]2C3=O)O1
active: [1] 139 nM and 486 nM | [2] 11.9 µM and 31 µM and 12.2 µM | [3] 15 µM and 31 µM and 4.86 µM
not listed: [17] | [19] | [20]
inactive: all other assays above
